# DUSP3 inh: blocks the human dual specificity phosphatase VHR1; P51452; recombinant VHR phosphatase, colorimetric substrate read-out; inhibition, % at 20 µM; 50,000 tested, 0.7% active; in the data active means inhibition above about 60%
# Target sequence (P51452 whole entry, looked up): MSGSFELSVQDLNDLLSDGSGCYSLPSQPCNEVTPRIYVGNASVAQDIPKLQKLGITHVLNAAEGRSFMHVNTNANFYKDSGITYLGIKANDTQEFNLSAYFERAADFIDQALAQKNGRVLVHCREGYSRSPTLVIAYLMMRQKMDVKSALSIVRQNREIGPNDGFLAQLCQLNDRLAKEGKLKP
# * = called active by the depositor. Shown is part of a subset that was picked to be rich in hits.
SMILES,DUSP3 inh
Cc1ccc(/C=C2\C(=O)NC(=S)N(c3ccc(Br)cc3)C2=O)o1,26
O=C(Nc1ccccc1)Nc1nnc(-c2ccc(F)cc2)s1,-19
CCN1C(=O)c2cccc3c(NC(=O)c4cc([N+](=O)[O-])ccc4Cl)ccc1c23,-4
CCOc1ccc2nc(SC3CC(=O)N(c4cc(Cl)ccc4Cl)C3=O)sc2c1 (centres undefined),-5
COc1ccc(C(=O)Nc2ccc(I)cc2Cl)cc1OC,7
CCOC(=O)C(NS(=O)(=O)c1ccc2c(c1)Cc1ccccc1-2)C(O)c1ccccc1 (centres undefined),-41
S=c1[nH]nc(-c2ccccc2Br)n1C1CCCCC1,-10
C=CCN1C(=O)/C(=C\C=C\c2ccc(N(C)C)cc2)SC1=S,-16
C=CCN1C(=O)/C(=C\c2cccn2-c2ccc([N+](=O)[O-])cc2)C(=O)NC1=S,80*
CSc1nc2sc3c(c2c2nnnn12)CCN(C)C3,19
O=Cc1ccc(-c2cc(C(F)(F)F)cc(C(F)(F)F)c2)o1,-13
CC1=C(C(=O)OC(C)C)C(c2ccc(Br)cc2)C2=C(CC(c3ccc(Cl)cc3)CC2=O)N1 (centres undefined),-19
c1ccc(NCc2ccc3c(c2)OCO3)cc1,7
COC(=O)c1ccccc1NC(=O)COc1ccc2ccccc2c1,-8
COC(=O)C1=C(C)NC(=O)CC1c1ccc(F)c(Br)c1 (centres undefined),-13
O=C(/C=C/c1ccco1)/C=C/c1ccc(-c2ccc(Cl)c(Cl)c2)o1,89*
COC(=O)C1=C(C)N(C)C(C)=C(C(=O)OC)C1c1cc(Br)c(OC)c(OC)c1,116*
COC(=O)c1ccc(C(=O)OC)c(NC(=O)COc2ccccc2[N+](=O)[O-])c1,21
O=C1CC(c2ccccc2)CC2=C1C(c1ccc(-c3ccccc3)cc1)Nc1ccccc1N2 (centres undefined),4
C=CCN1C(=O)/C(=C\c2ccc(-c3ccc(OC)cc3[N+](=O)[O-])o2)C(=O)NC1=S,6
Cc1ccnc(NC(=O)COc2ccc(Cl)c(C)c2)c1,-6
CC1=C(C(=O)OC(C)C)C(c2ccccc2Cl)CC(=O)N1 (centres undefined),29
Cc1cc(OCC(=O)Nc2ccccc2Cl)cc(C)c1Cl,4
Cc1cc(C(=O)N/N=C/c2ccc(-c3cccc(C(=O)O)c3)o2)n[nH]1,16
COC(=O)C1=C(C)N(c2cccc(C)c2)C(=O)/C1=C\c1ccc(C(=O)O)cc1,0
SMILES,DUSP3 inh
CCOC(=O)C1=C(C(=O)OCC)SC(=C2C(=S)C(C)(C)N(C(=O)CC)c3ccc(OCC)cc32)S1,-28
COC(=O)C1=C(C)N(C)C(C)=C(C(=O)OC)C1c1cc(OC)c(OC)c(OC)c1,-2
CCOc1ccc(S(=O)(=O)N(CC(=O)NCc2ccco2)c2ccc(C)cc2)cc1,-37
Cc1cccc(C(=O)Nc2c(C(=O)N(C)C)cnn2-c2ccccc2)c1,70*
Cc1ccc(N2NC(=O)/C(=C/c3ccc(C)c([N+](=O)[O-])c3)C2=O)cc1Cl,-13
Cc1ccc(N2C(=O)CC(=O)NC2=S)cc1,6
O=C1CC(c2ccccc2)CC2=C1C(c1c(F)cccc1Cl)Nc1ccccc1N2 (centres undefined),115*
Cc1ccc(C(=O)N/C(=C/c2ccc(Br)cc2)C(=O)NN)cc1,11
CCN1C(=O)C(=Cc2cccn2-c2ccc([N+](=O)[O-])cc2)C(=O)N(CC)C1=S,73*
COc1ccc(C2CC(=O)C3=C(C2)Nc2ccccc2NC3c2ccccc2OCc2ccccc2)cc1OC (centres undefined),98*
Cc1ccc(/C(N)=N/OC(=O)c2cccc(C)c2)cc1,-11
CN(C1=NC(=O)/C(=C\c2ccc(F)cc2)S1)c1ccc(O)cc1,-18
Cc1ccc(-n2c(C)cc(C=C3C(=O)NC(=S)NC3=O)c2C)cc1C,16
Cc1c(N2C(=O)S/C(=C\c3ccc([N+](=O)[O-])cc3)C2=O)c(=O)n(-c2ccccc2)n1C,-5
Cc1ccc(S(=O)(=O)N2CCN(C/C=C/c3ccccc3)CC2)cc1[N+](=O)[O-],-8
Cn1/c(=N/N=C/C=C/c2ccco2)sc2ccccc21,114*
COc1cc(/C=C2\C(=O)NC(=O)N(c3ccc(Cl)cc3)C2=O)ccc1O,34
CS(=O)(=O)N(CC(=O)O)c1ccccc1Cl,-10
O=C(c1cc(Cl)ccc1Cl)N1CCN(c2ccccc2)CC1,-18
Cc1ccc(C)c(S(=O)(=O)Nc2cc(Br)c(O)c3ccccc23)c1,10
CCN(CC)c1ccc(/C=N/c2nc(-c3ccccc3)c(C)s2)cc1,-7
Cc1cc(C)nc(/N=C(/N)Nc2cccc(N)c2)n1,21
CN(C)CCCN1C(=O)CSC1c1cccc(Cl)c1 (centres undefined),-22
COc1ccc(C2=CC(c3cccs3)C=C(c3ccc(OC)cc3)O2)cc1,60*
CC1(C)Cc2c(sc3ncn4nc(CO/N=C/c5ccccc5Cl)nc4c23)C(C)(C)N1,16
SMILES,DUSP3 inh
CCOc1cc(/C=C2\SC(N3CCCCCC3)=NC2=O)ccc1O,3
O=C(N/C(=C/c1ccco1)C(=O)N1CCCCC1)c1ccc([N+](=O)[O-])cc1,-1
CC(=O)Nc1ccc(S(=O)(=O)N2c3ccccc3C(Nc3ccccc3)CC2C)cc1 (centres undefined),-14
O=C(CCCN1C(=O)/C(=C\c2cccs2)SC1=S)Nc1ccc(Br)cc1,-12
Cc1ccc(OCC(=O)Nc2sc3c(c2C(N)=O)CCC3)c(C)c1,16
Cc1ccc(S(=O)(=O)Oc2cccc(/C=C3/SC(=S)N(Cc4ccccc4)C3=O)c2)cc1,108*
O=C(COc1ccc2ccccc2c1)Nc1ccc(Br)c(Cl)c1,114*
CCOC(=O)c1c(NC(=O)c2cccc(C)c2)sc(C(=O)Nc2ccccc2F)c1C,-8
Cc1c(Cl)cccc1N=C1NC(=O)/C(=C/c2ccc3c(c2)OCO3)S1,24
CC1=C(C(=O)OCCc2ccccc2)C(c2cccc([N+](=O)[O-])c2)NC(=O)N1C (centres undefined),2
O=C(O)C1C2C=CC(O2)C1C(=O)Nc1ccc(I)cc1 (centres undefined),-8
Cc1c(-c2ccc(Cl)cc2)nc2ccccc2c1C(=O)Nc1ccc(F)cc1F,-1
O=C1NC(=S)N/C1=C\c1ccc(-c2cc([N+](=O)[O-])ccc2Br)o1,-14
COc1ccccc1C/C(N)=N/OC(=O)c1ccc(I)cc1,4
CC(C)C1=NN2C(=N)/C(=C/c3ccc(Sc4ccc(Cl)cc4)o3)C(=O)N=C2S1,110*
CCOc1ccccc1NC(=O)c1c(NC(=O)c2ccccc2F)sc2c1CCC(C)C2 (centres undefined),-10
COC(=O)c1c(-c2cc(C)ccc2C)csc1N,37
Cc1ccc(N2C(=O)/C(=C\c3ccc(-c4ccc(Cl)c(C(=O)O)c4)o3)C(=O)NC2=S)cc1,1
Cn1c(=O)c2c(nc(N/N=C/c3ccccc3Cl)n2Cc2ccccc2)n(C)c1=O,-8
Cc1ccc(S(=O)(=O)Nc2cc(Sc3ncn[nH]3)c(O)c3ccccc23)cc1,100*
O=C(NCc1ccncc1)c1ccc(-c2ccccc2)cc1,-13
O=C(COc1ccc2ccccc2c1)Nc1ccc(Cl)c(Cl)c1,20
C/C(=N\NC(=O)c1n[nH]c2c1CCC2)c1ccc(N)cc1,4
O=C1CC(=O)N(c2cccc(Cl)c2)N1,75*
CCOc1cc(C=NN2CCN(Cc3ccccc3)CC2)ccc1O,7
CC(=O)Nc1ccccc1NC(=O)CCc1ccccc1,5
CCCC(=O)Nc1cccc(-c2cc3ccccc3oc2=O)c1,-5
CCc1c(C)sc(NC(=O)C23CC4CC(CC(C4)C2)C3)c1C(=O)OC,9

# Screening data deposited in PubChem BioAssay by Sanford-Burnham Center for Chemical Genomics.
